In all, about 310,000 compounds went through this assay and about 14,000 (4.5%) showed an effect of 50% or more. The effect is printed as a negative number. This is one part of a sample in which strong results are shown more often than they occur.
What follows are molecules tested against human ether-à-go-go-related gene (hERG) potassium channel (human, UniProt Q12809) (assay: primary screen, population patch clamp on CHO cells stably expressing hERG; higher = less effect of the substance).
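Note: peak tail current of the secondary pulse compared with the same well before compound.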

Chain of human ether-à-go-go-related gene (hERG) potassium channel (Q12809 whole entry, looked up): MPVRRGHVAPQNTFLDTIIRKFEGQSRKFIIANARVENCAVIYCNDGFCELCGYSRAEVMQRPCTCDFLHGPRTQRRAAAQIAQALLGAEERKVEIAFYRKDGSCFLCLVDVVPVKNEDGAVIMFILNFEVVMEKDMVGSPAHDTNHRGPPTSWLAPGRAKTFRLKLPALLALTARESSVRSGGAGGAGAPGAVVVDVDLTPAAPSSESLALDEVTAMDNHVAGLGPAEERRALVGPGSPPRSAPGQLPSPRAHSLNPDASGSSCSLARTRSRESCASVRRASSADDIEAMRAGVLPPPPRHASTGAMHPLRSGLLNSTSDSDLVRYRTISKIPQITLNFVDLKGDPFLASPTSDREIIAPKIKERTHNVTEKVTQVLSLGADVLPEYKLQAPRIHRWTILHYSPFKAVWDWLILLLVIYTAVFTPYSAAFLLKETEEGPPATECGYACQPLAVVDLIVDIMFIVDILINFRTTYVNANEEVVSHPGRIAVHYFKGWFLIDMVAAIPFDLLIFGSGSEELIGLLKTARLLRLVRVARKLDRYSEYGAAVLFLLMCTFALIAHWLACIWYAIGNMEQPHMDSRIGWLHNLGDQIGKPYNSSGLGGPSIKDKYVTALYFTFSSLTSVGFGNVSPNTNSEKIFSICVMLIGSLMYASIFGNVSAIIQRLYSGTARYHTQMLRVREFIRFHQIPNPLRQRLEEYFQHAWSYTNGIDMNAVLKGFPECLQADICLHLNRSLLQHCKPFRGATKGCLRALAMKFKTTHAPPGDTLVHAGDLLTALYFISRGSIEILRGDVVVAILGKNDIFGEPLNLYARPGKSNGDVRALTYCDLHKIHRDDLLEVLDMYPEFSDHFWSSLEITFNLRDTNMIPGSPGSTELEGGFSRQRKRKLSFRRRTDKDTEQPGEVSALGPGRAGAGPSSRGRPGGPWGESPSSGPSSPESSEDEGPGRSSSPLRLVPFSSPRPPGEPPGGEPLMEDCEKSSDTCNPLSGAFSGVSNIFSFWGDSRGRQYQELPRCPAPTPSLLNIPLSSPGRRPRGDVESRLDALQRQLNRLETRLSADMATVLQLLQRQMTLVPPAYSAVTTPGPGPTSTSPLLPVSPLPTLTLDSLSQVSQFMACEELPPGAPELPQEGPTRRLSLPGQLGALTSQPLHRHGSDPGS

Row | Structure (SMILES) | hERG current change (%, negative = inhibition) at 10uM [%]
1 | COc1ccc(N2C(=O)NC(=O)/C(=C\c3ccc([N+](=O)[O-])s3)C2=O)cc1 | 13.3
2 | O=C1NC(=O)C(CCc2ccncc2)(CCc2ccncc2)C(=O)N1CCc1ccccc1 | -71.7
3 | CCOC(=O)c1[nH]c2ccc(OC)cc2c1NS(=O)(=O)c1ccc(Cl)s1 | 12.9
4 | N#Cc1nc(-c2ccccc2)oc1N1CCN(C(=O)c2ccco2)CC1 | -75.7
5 | CN1C(=O)C2(C(C#N)=C(N)N(c3ccc(Cl)cc3)C3=C2C(=O)CC(C)(C)C3)c2ccccc21 (stereo not shown) | -6.79
6 | Cc1cccc(N=C2NC(=O)/C(=C/c3cccs3)S2)c1 | 11.9
7 | CCc1nc(NCCC(C)C)c(C#N)c2c1CCCC2 | 23.4
8 | CC1CN(Cc2ccccc2)c2nc3c(c(=O)n(CC(=O)O)c(=O)n3C)n2C1 (stereo not shown) | 18.8
9 | Cc1cc(-c2ccc(C)c(S(=O)(=O)N3CCN(c4ccc(F)cc4)CC3)c2)on1 | -8.14
10 | O=C(NCCN1CCN(C(=O)c2ccc(Br)cc2)CC1)c1ccc(Br)cc1 | -71.3
11 | Cc1ccc(S(=O)(=O)C2(C(=O)N3CCN(c4cc(C)ccc4C)CC3)CC2)cc1 | -15.2
12 | Cc1c(NS(=O)(=O)c2ccc(C(=O)NCc3ccc(F)cc3)cc2)c(=O)n(-c2ccccc2)n1C | -15
13 | N#CCCn1cc(C(=O)Nc2ccc(C(=O)O)cc2)c(-c2cc3ccccc3o2)n1 | 10.7
14 | CC(C)(C)NC(=O)CN1CCC(NC(=O)C23CC4CC(CC(C4)C2)C3)CC1 | 28.1
15 | CCN(CC)C(=O)c1ccc(C)c(Br)c1 | -0.776
16 | Cc1ccc(S(=O)(=O)N(C)C)cc1NC(=O)C1CCC1 | 12.2
17 | COCc1cc(CN2CCCC(C(=O)Nc3ccc(-c4ccco4)cc3)C2)ccc1OC (stereo not shown) | -7.12
18 | Cc1ccccc1NC(=O)CN1CCN(Cc2ccccc2)CC1 | -36.1
19 | COc1ccc(CCCc2nnc(SCC(=O)Nc3ccc(OC)cc3)o2)cc1 | 17.7
20 | CC(C)(C)c1ccc(C(=O)NC2CCN(Cc3ccccc3)CC2)cc1 | -65.3
21 | CCOc1ccccc1/C=C/C(=O)NCC(=O)N1CCC(N(C)C2CCCCC2C)CC1 (stereo not shown) | -54.7
22 | CCCNC(=O)Nc1ccccc1C(=O)Nc1ccc(OC)cc1 | 2.77

Row | Structure (SMILES) | hERG current change (%, negative = inhibition) at 10uM [%]
23 | COc1ccc(-n2c(Cc3cccn3C)nnc2SCC(=O)Nc2cccc(F)c2)cc1 | -54.3
24 | Cc1cc(NC(=O)c2cccc(S(=O)(=O)N3CCC(C)CC3)c2)no1 | 0.978
25 | CCOc1ccc(NS(=O)(=O)c2ccc(C(=O)N3CCN(C(C)=O)CC3)cc2)cc1 | 26.6
26 | CN(C(=O)CC1C(=O)NCCN1Cc1ccc(F)cc1Cl)C1CCCCC1 (stereo not shown) | -2.68
27 | O=C(/C(C=Nc1cccc(C(F)(F)F)c1)=C(/O)c1ccco1)C(F)(F)F | -29.8
28 | COc1ccccc1NS(=O)(=O)c1cc(C(=O)NCC(c2ccco2)N2CCCCC2)ccc1C (stereo not shown) | -48.6
29 | O=C(OCCOc1ccccc1Cl)c1ccc(-n2cnnn2)cc1 | -19.2
30 | Cc1cc(NCc2ccccn2)ccc1Br | -16.5
31 | Cc1cc(F)ccc1S(=O)(=O)N1CCCOC1CNC(=O)C(=O)NCc1cccnc1 (stereo not shown) | 7.92
32 | COc1ccc(-c2noc(CCC(=O)NCCc3ccccc3)n2)cc1 | 20.9
33 | CCOC(=O)N1CCC(NCCNC(=O)c2ccc(Cl)cc2)CC1 | -57.8
34 | CCCC(=O)Nc1nnc(CC(=O)N2CCCC2)s1 | 7.72
35 | Cc1ccc(SCCSc2ncccn2)cc1 | -2.38
36 | O=S(=O)(c1ccc(Nc2ccc(-c3ccc4c(c3)OCCO4)nn2)cc1)N1CCCC1 | 5.27
37 | O=C(NC(=O)c1ccc(F)cc1)Nc1nc(-c2cccs2)cc(C(F)(F)F)n1 | 12.2
38 | CCN1CCN(Cc2cc(Br)cc(OC)c2O)CC1 | -20.4
39 | CCCCNc1ccc(S(=O)(=O)c2cccc([N+](=O)[O-])c2)cc1[N+](=O)[O-] | -22.2
40 | O=C(O)C1CCCCC1C(=O)Nc1cc(Cl)ccc1Cl (stereo not shown) | 10.3
41 | Cc1cc(NC(=O)C2CC=CCC2C(=O)O)no1 (stereo not shown) | -1.9
42 | O=C(OCc1cccnc1)C1=Cc2ccccc2OC1 | -64.9
43 | COc1ccc(CCNCc2ccccn2)cc1OC | 0.278

From paper PMC4336329 (PLoS ONE, 2015)
